# In PubChem BioAssay:
# Activity calls are given as the source filed them.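 The calls were made as follows, unless noted: active = a full or partial loss of lipid-probe fluorescence in the fish gall bladder, intestine or both, judged by eye; inactive = no fluorescence loss, or compound toxic to the fish.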
# What was measured:
# [1] = inhibitors of TNFa-induced NFkB p65 translocation, primary screen, imaging, HUVEC, MLSMR starter and 10KST1 sets (AID 438;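 active = inhibition above 20% together with a positive visual image hit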;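 also: compound added about 3h40 before a 20 min TNFalpha stimulation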;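 as to inhibition: signal is the nuclear over cytoplasmic p65 intensity ratio per well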); conditions: HUVEC TNFa-induced p65 nuclear translocation; cell count: measured here: nuclei count (cytotoxicity indicator), at 2.08 µM; inhibition: at 2 µM, stronger effect = higher value, 0% TNFa-plus-vehicle, 100% no-TNFa wells
# [2] = reduction of polyQ htt aggregates in cells – imaging, exon1htt(103Q)mCFP cells, high-content imaging, primary screen (AID 483;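 active = visual image review flags a hit and inhibition of aggregation exceeds 20%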;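 also: compound exposure lasted 3 days before fixation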;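 as to nuclei count: percent of the per-plate median nuclei count of sample wells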); conditions: exon1htt(103Q)mCFP cell line, aggregate imaging, at 2 µM; inhibition of aggregation: stronger effect = higher value; nuclei count: measured here: cell count, toxicity
# [3] = endothelial E-selectin expression blockers – imaging, HUVEC, immunofluorescence, MLSMR starter and 10KST1 sets, primary screen (AID 487;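 active = visually confirmed hit in the image check and inhibition above 20%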;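 as to inhibition: signal is fraction of cell area covered by stained E-selectin grains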;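 as to nuclei count: 100% = median nuclei count of all wells on the same plate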); conditions: HUVEC TNFalpha-induced E-selectin immunofluorescence imaging, at 2 µM; inhibition: stronger effect = higher value; nuclei count: measured here: cell number, toxicity
# [4] = Primary imaging screen for DUSP6 inhibitors that restore phospho-Erk in transfected HeLa cells, chemical complementation (AID 609;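 active = compounds giving at least 50% inhibition in the cell-based MKP-3 phosphatase rescue imaging test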;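 as to inhibition: phospho-Erk level distribution per well compared with pooled transfected vehicle control wells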); conditions: HeLa MKP-3 transfected, phospho-Erk imaging KS statistic, at 10 µM, cells stimulated with TPA for 15 min
# [5] = target: Dual specificity protein phosphatase 6 (Homo sapiens) (UniProt Q16828); experiment: as above; conditions: HeLa MKP-3 transfected, phospho-Erk imaging KS statistic; at 10 µM; stronger effect = higher value; cells stimulated with TPA for 15 min
# Dual specificity protein phosphatase 6 (Homo sapiens), sequence (Q16828 whole entry, looked up): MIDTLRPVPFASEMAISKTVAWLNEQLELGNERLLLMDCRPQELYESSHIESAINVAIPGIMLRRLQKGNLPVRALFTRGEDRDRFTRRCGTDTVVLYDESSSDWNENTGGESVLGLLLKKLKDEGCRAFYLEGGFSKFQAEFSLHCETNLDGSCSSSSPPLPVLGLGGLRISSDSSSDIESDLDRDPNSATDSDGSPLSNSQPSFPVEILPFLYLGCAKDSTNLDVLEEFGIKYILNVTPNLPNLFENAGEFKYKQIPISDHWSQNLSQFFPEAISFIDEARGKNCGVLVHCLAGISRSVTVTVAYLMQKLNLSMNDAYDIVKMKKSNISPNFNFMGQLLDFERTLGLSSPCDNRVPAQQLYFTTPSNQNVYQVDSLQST
# [6] = target: Voltage-gated potassium channel subunit beta-2 (Rattus norvegicus) (UniProt P62483); experiment: inhibitors of rat Kvbeta2 reductase activity – biochemical, NADPH fluorescence, primary screen (AID 622;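 active = fluorescence slope higher than the sample average by over 3 SD, cut at about -0.22 in these data, passing the limit was not always enough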;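 also: slope of raw intensity against log time taken from 70 to 1610 s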); conditions: recombinant KvBeta, 4-cyanobenzaldehyde reduction, at 10 µM, stronger effect = higher value
# Voltage-gated potassium channel subunit beta-2 (Rattus norvegicus), sequence (P62483 whole entry, looked up): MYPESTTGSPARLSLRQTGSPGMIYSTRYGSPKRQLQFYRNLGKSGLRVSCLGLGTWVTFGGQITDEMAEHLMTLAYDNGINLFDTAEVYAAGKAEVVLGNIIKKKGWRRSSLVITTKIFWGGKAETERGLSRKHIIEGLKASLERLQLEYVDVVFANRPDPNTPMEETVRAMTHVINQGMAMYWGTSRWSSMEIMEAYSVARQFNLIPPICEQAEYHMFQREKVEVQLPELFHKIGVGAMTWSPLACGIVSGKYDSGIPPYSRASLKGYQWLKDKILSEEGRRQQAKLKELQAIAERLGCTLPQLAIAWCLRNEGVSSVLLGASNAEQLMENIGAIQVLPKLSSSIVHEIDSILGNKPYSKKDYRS
# [7] = target: Voltage-gated potassium channel subunit beta-2 (Rattus norvegicus) (UniProt P62483); experiment: enhancers of rat Kvbeta2 NADPH turnover – biochemical, NADPH fluorescence, primary screen (AID 623;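 active = NADPH fluorescence slope more negative than the mean of all samples by about 3 SD, 99.7% confidence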;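 also: fluorescence intensity change per second fitted from 20 to 320 s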); conditions: Recombinant KvBeta, NADPH fluorescence decrease slope, 10 min; at 10 µM; stronger effect = lower value
# [8] = target: Alpha-2C adrenergic receptor (Homo sapiens) (UniProt P18825); experiment: compounds altering alpha2C-coupled GIRK flux – cell-based, HEK293 alpha2C/GIRK1/2, thallium flux, primary screen (AID 624;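 active = fluorescence slope after compound addition differing from the mean of all screened samples at 99.7% confidence, in either direction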;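 also: slope of fluorescence ratio to pre-addition baseline per second over 15 to 24 s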); conditions: thallium flux BTC fluorescence, at 10 µM, actives lie on both sides
# Alpha-2C adrenergic receptor (Homo sapiens), sequence (P18825 whole entry, looked up): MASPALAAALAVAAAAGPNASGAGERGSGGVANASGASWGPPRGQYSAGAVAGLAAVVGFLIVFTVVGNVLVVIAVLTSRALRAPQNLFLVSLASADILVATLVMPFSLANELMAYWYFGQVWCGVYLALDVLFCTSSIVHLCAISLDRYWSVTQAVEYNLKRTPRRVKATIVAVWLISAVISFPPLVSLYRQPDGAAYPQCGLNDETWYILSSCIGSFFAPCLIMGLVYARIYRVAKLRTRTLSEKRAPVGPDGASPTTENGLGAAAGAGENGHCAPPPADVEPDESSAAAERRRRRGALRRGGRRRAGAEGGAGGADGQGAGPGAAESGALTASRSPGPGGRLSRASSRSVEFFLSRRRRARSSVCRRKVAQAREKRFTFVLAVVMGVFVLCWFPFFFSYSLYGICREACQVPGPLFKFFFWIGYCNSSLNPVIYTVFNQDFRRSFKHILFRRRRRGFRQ
# [9] = inhibitors of larval lipid processing in zebrafish, primary screen, whole organism, PED6 fluorescence, gall bladder and intestine (AID 686); conditions: Zebrafish larvae PED6 lipid processing, fluorescence scoring; screened at 20 µM (by protocol);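 also: larvae 5 to 7 days old with five fish per well; signal comes from phospholipase A2 cleavage of quenched PED6 carried via bile; overnight exposure to compound and PED6 before scoring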
# [10] = loss of swimming-algae plug formation – whole organism, Chlamydomonas reinhardtii, WT vs cilia-less mutant, absorbance, 96-well, primary screen (AID 463189;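 active = inhibition at or above 50% relative to wild type and mutant plate controls; inactive = inhibition below 50%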;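 also: 0% = wild type cc124 cells in DMSO and 100% = ciliumless bld1 mutant cells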); conditions: Chlamydomonas reinhardtii gravitaxis, OD600 absorbance, 2 days; at 10 µM; stronger effect = higher value
# [11] = blockers of RIG-like receptor reporter activation – cell-based, Sendai virus stimulus, luciferase, 10K MLSCN set, TLR/RLR signaling modifier project, primary screen (AID 602276;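 active = inhibition at or above 50% at 10 µM; inactive = inhibition below 50%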;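 also: firefly luciferase from ISG56 promoter only with Renilla not read in this screen; 0% = Sendai virus plus DMSO and 100% = medium plus DMSO without virus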); conditions: HEK293 RL24 IRF3 luciferase reporter, at 10 µM, stronger effect = higher value
# [12] = TLR3 IRF3 reporter activation blockers – cell-based, poly I:C stimulus, luciferase, 10K MLSCN set, primary screen (AID 602277;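 active = inhibition of the reporter signal at or above 50%; inactive = inhibition below 50%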); conditions: HEK293-TLR3 RL24 IRF3 luciferase reporter, at 10 µM, stronger effect = higher value
# [13] = measured here: cell density z-score
# [14] = measured here: nuclear c-Myc green intensity z-score
# [15] = measured here: nuclear pErk red intensity z-score, stronger effect = higher value
structure (smiles),measurement,setting,value
Cn1c(=O)n(CCC(=O)O)c2ccccc21,cell count,[1],429
same,inhibition,[1],-3.4% (inactive)
same,inhibition of aggregation,[2],7.9% (inactive)
same,nuclei count,[2],96.9%
same,inhibition,[3],-65.4% (inactive)
same,nuclei count,[3],159%
same,z-score,[4]; [13],-0.862
same,z-score,[4]; [14],-1.01
same,z-score,[4]; [15],0.787
same,inhibition,[5],-9.7% (inactive)
same,fluorescence slope,[6],-0.405 (inactive)
same,NADPH fluorescence slope,[7],-5.3e-05 (inactive)
same,slope,[8],0.00491 (inactive)
same,outcome,[9],inactive
same,inhibition,[10],1.78% (inactive)
same,inhibition,[11],16.2% (inactive)
same,inhibition,[12],22.9% (inactive)
S=C(N=Nc1ccccc1)NNc1ccccc1,cell count,[1],456
same,inhibition,[1],-24.6% (inactive)
same,inhibition of aggregation,[2],15.4% (inactive)
same,nuclei count,[2],97.4%
same,inhibition,[3],-51.9% (inactive)
same,nuclei count,[3],122%
same,z-score,[4]; [13],0.583
same,z-score,[4]; [14],-0.233
same,z-score,[4]; [15],0.888
same,inhibition,[5],-2.46% (inactive)
same,fluorescence slope,[6],-0.552 (inactive)
same,NADPH fluorescence slope,[7],-4.2e-05 (inactive)
same,slope,[8],0.0111 (inactive)
same,outcome,[9],inactive
same,inhibition,[10],12.8% (inactive)
same,inhibition,[11],-11.4% (inactive)
same,inhibition,[12],-44.3% (inactive)
CCNC(=O)N(C)c1nncnc1C(=O)NC,cell count,[1],435
same,inhibition,[1],-12.6% (inactive)
same,inhibition of aggregation,[2],6.9% (inactive)
same,nuclei count,[2],105%
same,inhibition,[3],-11.1% (inactive)
same,nuclei count,[3],105%
same,z-score,[4]; [13],0.426
same,z-score,[4]; [14],0.386
same,z-score,[4]; [15],0.174
same,inhibition,[5],2.92% (inactive)
same,fluorescence slope,[6],-0.505 (inactive)
same,NADPH fluorescence slope,[7],-4.4e-05 (inactive)
same,slope,[8],0.00736 (inactive)
same,outcome,[9],inactive
same,inhibition,[10],35.2% (inactive)
same,inhibition,[11],18.1% (inactive)
same,inhibition,[12],22.2% (inactive)
Nc1cccc(C(=O)O)c1,cell count,[1],563
same,inhibition,[1],3.8% (inactive)
same,inhibition of aggregation,[2],28.2% (inactive)
same,nuclei count,[2],59%
same,inhibition,[3],-31.1% (inactive)
same,nuclei count,[3],97.4%
same,z-score,[4]; [13],1.14
same,z-score,[4]; [14],0.242
same,z-score,[4]; [15],-0.0201
same,inhibition,[5],12.4% (inactive)
same,fluorescence slope,[6],-0.462 (inactive)
same,NADPH fluorescence slope,[7],-4.9e-05 (inactive)
same,slope,[8],0.00577 (inactive)
same,outcome,[9],inactive
same,inhibition,[10],-1.48% (inactive)
same,inhibition,[11],9.57% (inactive)
same,inhibition,[12],34.4% (inactive)
CC1(C)CC(=O)C2=C(C1)N(CC1CCCO1)C(=O)C2(O)C(F)(F)F (stereo not given),cell count,[1],503
same,inhibition,[1],6.9% (inactive)
same,inhibition of aggregation,[2],-2.8% (inactive)
same,nuclei count,[2],108%
same,inhibition,[3],-123% (inactive)
same,nuclei count,[3],123%
same,z-score,[4]; [13],-0.368
same,z-score,[4]; [14],0.41
same,z-score,[4]; [15],-0.669
same,inhibition,[5],1.75% (inactive)
same,fluorescence slope,[6],-0.492 (inactive)
same,NADPH fluorescence slope,[7],-1.2e-05 (inactive)
same,slope,[8],0.00532 (inactive)
same,outcome,[9],inactive
same,inhibition,[10],29.7% (inactive)
same,inhibition,[11],-0.648% (inactive)
same,inhibition,[12],98% (active)
COC(=O)CSc1nc(C)c(C(C)=O)cc1C#N,cell count,[1],505
same,inhibition,[1],-8.8% (inactive)
same,inhibition of aggregation,[2],5.5% (inactive)
same,nuclei count,[2],86.1%
same,inhibition,[3],-16.5% (inactive)
same,nuclei count,[3],136%
same,z-score,[4]; [13],-0.468
same,z-score,[4]; [14],-1.01
same,z-score,[4]; [15],-0.0332
same,inhibition,[5],-8.95% (inactive)
same,fluorescence slope,[6],-0.376 (inactive)
same,NADPH fluorescence slope,[7],-3.7e-05 (inactive)
same,slope,[8],0.00524 (inactive)
same,outcome,[9],inactive
same,inhibition,[10],13.8% (inactive)
same,inhibition,[11],3.96% (inactive)
same,inhibition,[12],-12.7% (inactive)
COc1ccc2nc(S(=O)Cc3ncc(C)c(OC)c3C)[nH]c2c1 (stereo not given),cell count,[1],542
same,inhibition,[1],1.6% (inactive)
same,inhibition of aggregation,[2],2.2% (inactive)
same,nuclei count,[2],97.5%
same,inhibition,[3],-24.2% (inactive)
same,nuclei count,[3],108%
same,z-score,[4]; [13],0.164
same,z-score,[4]; [14],1.22
same,z-score,[4]; [15],-0.909
same,inhibition,[5],25.7% (inactive)
same,fluorescence slope,[6],-0.449 (inactive)
same,NADPH fluorescence slope,[7],-7.2e-06 (inactive)
same,slope,[8],0.00367 (inactive)
same,outcome,[9],inactive
same,inhibition,[10],27% (inactive)
same,inhibition,[11],-9.53% (inactive)
same,inhibition,[12],-10.5% (inactive)
O=C(OCC#CCSc1nnc(-c2ccccc2)o1)c1cccs1,cell count,[1],281
same,inhibition,[1],-2.4% (inactive)
same,inhibition of aggregation,[2],8.9% (inactive)
same,nuclei count,[2],95.4%
same,inhibition,[3],-178% (inactive)
same,nuclei count,[3],132%
same,z-score,[4]; [13],-0.348
same,z-score,[4]; [14],0.84
same,z-score,[4]; [15],0.574
same,inhibition,[5],3.66% (inactive)
same,fluorescence slope,[6],-0.396 (inactive)
same,NADPH fluorescence slope,[7],-4e-05 (inactive)
same,slope,[8],0.00513 (inactive)
same,outcome,[9],inactive
same,inhibition,[10],-3.45% (inactive)
same,inhibition,[11],-0.522% (inactive)
same,inhibition,[12],1.31% (inactive)
CC(=O)O[C@]1(C(C)=O)CC[C@H]2[C@@H]3C[C@H](C)C4=CC(=O)CC[C@]4(C)[C@H]3CC[C@@]21C,cell count,[1],605
same,inhibition,[1],2.3% (inactive)
same,inhibition of aggregation,[2],0.3% (inactive)
same,nuclei count,[2],94.8%
same,inhibition,[3],-47.8% (inactive)
same,nuclei count,[3],119%
same,z-score,[4]; [13],1.33
same,z-score,[4]; [14],-0.458
same,z-score,[4]; [15],0.835
same,inhibition,[5],12.4% (inactive)
same,fluorescence slope,[6],-0.521 (inactive)
same,NADPH fluorescence slope,[7],-6e-06 (inactive)
same,slope,[8],0.00379 (inactive)
same,outcome,[9],inactive
same,inhibition,[10],-2.6% (inactive)
same,inhibition,[11],8.39% (inactive)
same,inhibition,[12],46.7% (inactive)
CN(C=C1C(=O)CC(C)(C)CC1=O)CCN1CCNCC1,cell count,[1],624
same,inhibition,[1],-4.9% (inactive)
same,inhibition of aggregation,[2],-3.7% (inactive)
same,nuclei count,[2],97.1%
same,inhibition,[3],-43.7% (inactive)
same,nuclei count,[3],121%
same,z-score,[4]; [13],-0.672
same,z-score,[4]; [14],-0.802
same,z-score,[4]; [15],1.89
same,inhibition,[5],-1.98% (inactive)
same,fluorescence slope,[6],-0.519 (inactive)
same,NADPH fluorescence slope,[7],-5.2e-05 (inactive)
same,slope,[8],0.00485 (inactive)
same,outcome,[9],inactive
same,inhibition,[10],6.8% (inactive)
same,inhibition,[11],14.6% (inactive)
same,inhibition,[12],16.6% (inactive)
